These results are taken from ChEMBL document CHEMBL1157539, “Thousands of chemical starting points for antimalarial lead identification” (Nature, 2010).

What all share (format): functional
In assay [1] the test system is Plasmodium falciparum. The experiment in a line: GSK_TCMDC: Inhibition of Plasmodium falciparum 3D7 in whole red blood cells, using parasite LDH activity as an index of growth. Test compounds present at 2uM.
In assay [2] the test system is Plasmodium falciparum. The experiment in a line: GSK_TCMDC: Inhibition of Plasmodium falciparum Dd2 in whole red blood cells, using parasite LDH activity as an index of growth. Test compounds present at 2uM.
In the next assay the test system is HepG2. Description: GSK_TCMDC: Percent inhibition of human HepG2 cell line. Test compounds present at 10uM.

For the molecule `COCc1cccc(-c2cc(-c3ccc(S(C)(=O)=O)cc3)cnc2N)c1`, the Inhibition (usually the drop in the measured response relative to a control, in per cent) is 98% in the assay on Plasmodium falciparum [1], 88% in the assay on Plasmodium falciparum [2] and 10% in the assay with HepG2.
In the case of `COc1cc(NC(=O)c2sc(-c3ccc(Cl)cc3)cc2NC(=O)CN2CCCC2)ccc1OCCN1CCCC1.Cl`, the Inhibition in the assay on Plasmodium falciparum [1] is given as 86%; with Plasmodium falciparum [2] it was 79%; in the assay with HepG2, 29%.
For `CCN(CCCN1CCCCC1)c1cc(C)nc(Nc2ccc(C(C)C)cc2)n1.O=C(O)C(F)(F)F`, the values for the Inhibition in the assay on Plasmodium falciparum [1], in the assay with Plasmodium falciparum [2] and in the assay with HepG2 were 100%, 51% and 34%, respectively.
With `Cc1ccc(NC(=O)c2ccc(CN3CCCN(Cc4cccc(O)c4)CC3)cc2)cc1.O=C(O)C(F)(F)F`, the values for the Inhibition in the assay on Plasmodium falciparum [1], in the assay with Plasmodium falciparum [2] and in the assay on HepG2 were 90%, 31% and 39%, respectively.
The like results for `CCc1ccc(NC(=O)c2cccc(CN3CCCN(Cc4cccc(O)c4)CC3)c2)cc1.O=C(O)C(F)(F)F` were, in that order, 99%, 50% and 53%.
For the molecule `Cc1cc(N[C@@H](CC(C)C)C(=O)NCc2cccc(F)c2)nc(NCC2CCCCC2)n1.O=C(O)C(F)(F)F`, the values for the Inhibition in the assay with Plasmodium falciparum [1], with Plasmodium falciparum [2] and with HepG2 were 99%, 70% and 3%, respectively.
Regarding `COc1ccc(-c2nc(NCc3ccccc3)c3cc(OC)c(OC)cc3n2)cc1`, the Inhibition with Plasmodium falciparum [1] is reported as 100%; in the assay on Plasmodium falciparum [2], 100%; in the assay with HepG2, 15%.
Regarding `CCC(C)(C)C1CCc2nc(N)nc(N)c2C1.Cl` (stereo not given), the Inhibition stood at 95% with Plasmodium falciparum [1], 97% in the assay with Plasmodium falciparum [2] and 71% in the assay with HepG2.
Take `Nc1c(Cl)cc(C(O)CNCCCCCOCCc2ccc3ccccc3n2)cc1Cl.O=C(O)/C=C/C(=O)O` (stereo not given): the Inhibition in the assay with Plasmodium falciparum [1] is given as 98%; in the assay with Plasmodium falciparum [2], 97%; in the assay with HepG2, 9%.
Consider `Cc1nc(C)c(CC(=O)Nc2ccc(-c3cccc(-c4nc5cccc(C)c5[nH]4)c3)cc2)s1`, for which the Inhibition in the assay with Plasmodium falciparum [1] is reported as 100%; in the assay on Plasmodium falciparum [2] it was 38%; in the assay on HepG2 it was 41%.
For the molecule `COc1ccc(N(c2nc(-c3cc(Cl)ccc3Cl)cs2)C2CCNC2)cc1.O=C(O)C(F)(F)F` (stereo not given), the figures for the Inhibition in the assay with Plasmodium falciparum [1], in the assay with Plasmodium falciparum [2] and in the assay on HepG2 were 95%, 9% and 21%, respectively.
The like results for `Cc1cc([N+](=O)[O-])ccc1NC(=O)Nc1cccc(C(F)(F)F)c1` were, in that order, 100%, 100% and 15%.
With `CCCCN1CC[C@@H](CCC(O)c2ccnc3ccc(OCCC(C)C)cc23)[C@@H](CC)C1.O=C(O)C(=O)O` (stereo not given in full), the Inhibition with Plasmodium falciparum [1] worked out at 94%; in the assay on Plasmodium falciparum [2], 90%; with HepG2 it was 22%.
The like results for `Cc1cccc2nc(-c3ccc(-c4cccc(NC(=O)Nc5ccsc5)c4)cc3)[nH]c12` were, in that order, 100%, 24% and 24%.
On the same counts, the results for `O=C(/C=C/c1ccc(Cl)c(Cl)c1)NCCCCCN1CCCN(C(=O)Nc2ccc(Br)cc2)CC1` are 99%, 0% and 38%.
The like results for `COc1cccc(C(C)(C)NC[C@@H](O)[C@H](Cc2ccccc2)NC(=O)c2cc(C3CCCC3)cc(N3CCCCS3(=O)=O)c2F)c1.O=CO` were, in that order, 99%, 99% and 16%.
Take `O=C(Nc1ccc(Cl)c(Cl)c1)N(Cc1ccccc1Br)C1CCNCC1`: the Inhibition is on record as 96% in the assay on Plasmodium falciparum [1], 8% in the assay on Plasmodium falciparum [2] and 13% in the assay with HepG2.
With `O=C(CN1CCN(S(=O)(=O)C=Cc2ccccc2)CC1)Nc1cc(C(F)(F)F)ccc1Cl`, the Inhibition in the assay with Plasmodium falciparum [1] came out at 96%; in the assay with Plasmodium falciparum [2], 63%; with HepG2, 23%.
`CCOC(=O)N1NC(=O)N(c2ccccc2)C1(c1ccccc1)c1ccccc1`: the Inhibition in the assay on Plasmodium falciparum [1] was determined as 96%; in the assay on Plasmodium falciparum [2] it was 82%; in the assay with HepG2 it was 5%.
On the same counts, the results for `CC(C)CN1C(=O)c2ccc(C(=O)Nc3nccs3)cc2C1=O` are 89%, 0% and 3%.
The like results for `CCC(C)CNC(=O)CN1CN(c2ccccc2)C2(CCN(C(=O)c3ccc(Br)cc3)CC2)C1=O` (stereo not given) were, in that order, 88%, 88% and 10%.
The like results for `COc1ccccc1CCC(C)(C)NC(=O)CC(CCc1ccccc1)Nc1ccc(C#N)c2ccccc12` (stereo not given) were, in that order, 94%, 65% and 6%.
`CCCCCCCN1CCC(NC(=O)Nc2ccnc3ccc(OC)cc23)C(C(=O)OCC)C1.O=C(O)C(=O)O` (stereo not given): the Inhibition is given as 100% in the assay on Plasmodium falciparum [1], 73% with Plasmodium falciparum [2] and 11% in the assay on HepG2.
For `O=C(Nc1cc(Oc2ccc(O)cc2)cc([N+](=O)[O-])c1)c1cc(-c2ccc(F)cc2)no1`, the values for the Inhibition in the assay on Plasmodium falciparum [1], in the assay on Plasmodium falciparum [2] and in the assay on HepG2 were 88%, 37% and 61%, respectively.
On the same counts, the results for `OC1=C2C(=Nc3ccccc3SC2c2ccccc2)c2ccccc21` (stereo not given) are 86%, 94% and 5%.
`Cc1cccc(CNc2nc(C)cc(N[C@@H](CC(C)C)C(=O)NCc3cccc(F)c3)n2)c1.O=C(O)C(F)(F)F`: the Inhibition in the assay with Plasmodium falciparum [1] was found to be 91%; in the assay with Plasmodium falciparum [2], 32%; in the assay on HepG2, 13%.
`COC(=O)Nc1cc(C(F)(F)F)ccc1N1CCC(CNS(=O)(=O)c2ccc(OC)cc2)CC1`: the results for the Inhibition in the assay on Plasmodium falciparum [1], in the assay on Plasmodium falciparum [2] and with HepG2 were 99%, 95% and 13%, respectively.
On the same counts, the results for `COc1ccc2nc(C)cc(NCc3cccc4ccccc34)c2c1.Cl` are 100%, 72% and 28%.
On the same counts, the results for `O=C(Nc1cc(C(F)(F)F)ccc1-n1cncn1)C1(c2ccccc2)CC1` are 100%, 100% and 11%.
On the same counts, the results for `C[C@H]1CN(Cc2cccc(-c3cc(CNC(=O)c4cccc(CN5CCN(CCOc6ccccc6)CC5)c4)ccc3F)c2)CCN1.O=C(O)C(F)(F)F` are 91%, 88% and 59%.
